USP8 inh: inhibitors of human USP8 deubiquitinase | actives 4.2% (n = 47,000) | purified USP8, Ub-rhodamine cleavage fluorescence, 30 min | AID 1645853 | inhibition, % at 20 µM | P40818
USP17 inh: human USP17-like deubiquitinase inhibition; inhibition, % at 50 µM; AID 1645855; purified USP17, Ub-rhodamine cleavage fluorescence, 3 h; actives 6.5% (n = 47,000)
USP30 block: human USP30 deubiquitinase inhibition; Q70CQ3; purified USP30, Ub-rhodamine cleavage fluorescence; inhibition, % at 25 µM; actives 5.3% (n = 47,000); AID 1645860
OTUD3 block: inhibitors of human OTUD3 deubiquitinase | purified OTUD3, Ub-rhodamine fluorescence, 2 h | actives 0.7% (n = 47,000) | inhibition, % at 25 µM | Q5T2D3
USP28 block: human USP28 deubiquitinase inhibition; inhibition, % at 25 µM; actives 3% (n = 47,000); purified USP28, Ub-rhodamine cleavage fluorescence, 30 min; AID 1645857
USP10 block: human USP10 deubiquitinase inhibition; Q14694; purified USP10, Ub-rhodamine fluorescence, 60 min; inhibition, % at 20 µM; actives 1.1% (n = 47,000)
Of the large screens only hits and unclear results are named; the others gave an inactive call. This is a sample that favours compounds with a hit; in the whole collection about 13% have one here. Rule as the data show it: active = inhibition above about 30%; inactive = the rest.

Cc1cc(-c2cnc(NCc3cccc(F)c3)nc2-c2ccco2)on1	USP17 inh 41
Cc1ccc(-n2c(=O)[nH]c3c(c2=O)C(C)(C)Cc2ccccc2-3)cc1	none
CNC(=O)CN(C(=O)C1CCC1)[C@@H]1C[C@@H]2CO[C@H](C(C)C)C[C@@H]2C1	none
O=C(Nc1ccc2c(c1)CCC2)c1cc2ccccc2s1	USP28 block 33
CCc1ccc2ncc(S(=O)(=O)c3ccccc3)c(N3CCCC3)c2c1	USP8 inh 36
CSc1nc(N2CCCC2)c2sccc2n1	USP17 inh 40
Cc1ccccc1CNC(=O)CN1C(=O)C2CCCN2C(=O)c2cccc(C)c21 (centres undefined)	USP30 block 37
CCOc1nc2cccnc2n(CC(=O)Nc2ccc3c(c2)OCO3)c1=O	none
O=C(Nc1cc(F)ccc1F)c1cc(-c2cccnc2)n[nH]1	USP17 inh 56.7 (no result: USP30 block, USP28 block)
COc1ccc(-n2nnc(C(=O)Nc3ccccc3)c2N)cc1	USP17 inh 51
CC(C)=CCc1cccc2c1NC(=O)C21CC23CN4C(C)CCC[C@]4(CC2C1(C)C)C(=O)N3 (some centres undefined)	none
O=C(Cn1c(=O)[nH]c2c(-c3ccccc3)c[nH]c2c1=O)N1CCCCCC1	USP8 inh 46.2
CC1=NN2C(=N)/C(=C/c3cn(Cc4ccc(Cl)cc4Cl)c4ccccc34)C(=O)N=C2S1	none
COc1ccc(C(=O)N2C[C@@H]3C[C@H]2C[C@@H]3NS(=O)(=O)c2ccccc2)cn1	none
O=C(Nc1ccc(Cl)cc1F)c1cc(-c2cccnc2)n[nH]1	USP30 block 40.5
CCNc1oc(-c2ccc(S(=O)(=O)N3CCCCC3)cc2)nc1C#N	USP17 inh 63.3
CCn1c(=O)c2ccccc2n(Cc2nc(-c3cccc(C)c3)no2)c1=O	none
COc1ccc(Oc2cc3n(c(=O)n2)CCc2cc(OC)c(OC)cc2-3)cc1	none
Cc1c(C(=O)Nc2cccc(C(F)(F)F)c2)cnn1-c1ccccn1	USP17 inh 55
Cc1c(Cl)cccc1NS(=O)(=O)c1ccc(NC(=O)Nc2ccccc2)cc1	USP17 inh 39.4, USP30 block 33.7
CCCC(=O)NC1(c2nc(-c3cccnc3)no2)CCCCC1	none
Cc1ccc(S(=O)(=O)N2CCCN(C(=O)c3oc4ccccc4c3C)CC2)cc1	USP30 block 33.3
COc1ccc(CCNCc2cc3c(C)nn(-c4ccccc4)c3[nH]c2=O)cc1OC	none
Cc1ccccc1NC(=O)Cn1c(=O)n(CC(C)C)c(=O)c2nscc21	USP8 inh 38
O=C(CN1C(=O)c2cccc3cccc1c23)NCCC(c1ccccc1)c1ccccc1	none
CC(C)(C)c1ccccc1NC(=O)c1ccc2c(c1)SC1=NS(=O)(=O)CCN12	USP28 block 31.1
O=C1N(Cc2cccnc2)CCN1c1ccc2c(c1)OCO2	none
O=C(Cc1cccs1)Nc1cc(F)c2nc(N3CCOCC3)ccc2c1	USP17 inh 62
CCOc1ccccc1NC(=O)c1ccc2c(c1)CC(c1ccccc1)OC2=O (centres undefined)	none
Cc1[nH]ncc1C(=O)N1CC(C(=O)N2CCCCCC2)C1	none
CCN1CCN(CCNC(=O)c2ccc(N3CCc4ccccc43)s2)CC1	none
COc1cccc(C(=O)Cn2nc3n(CCC(C)C)c(=O)c4sccc4n3c2=O)c1	none
CC(=O)c1cccc(NC(=O)c2ccc(S(=O)(=O)N(C)Cc3ccccc3)cc2)c1	USP17 inh 44
Cc1ccc(CNC(=O)CCc2nc3sc4c(c3c(=O)[nH]2)CCCCC4)cc1	none
CC(C)CCCCCCCCCCCC(=O)O	USP17 inh 43, USP30 block 47, USP10 block 30

Source: PubChem (Buhrlage Lab, Dana-Farber Cancer Institute and Novartis Institutes for BioMedical Research (Cambridge, Mass))
